For 40 molecules, growth results are on record in PubChem BioAssay (NCI).

This is part of a sample that, as a whole, favours compounds with a hit. Of some 83,000 tested, about 20% had one in any assay.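 48-hour exposure, single concentration, 96-well plates; percent growth endpoint where 0 means no net growth. Active: below 10.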 Values without a mark were called inactive. Calls of active or inactive are those of the source.

The assay deals with HL-60(TB) leukemia. In words: NCI-60 one-dose screen, 48 h (100 = growth as untreated, 0 = no growth, -100 = all killed). Conditions: 10 µM unless noted.
Regarding `CCCCCCCCCC(C)NC(=O)CCl` (stereo not given), the growth was 92.3%. The value for `CCOC(=O)C1(C)CCCC1N` (stereo not given) was 98.5%.

`Cc1ccc(-c2nc3nc(-c4ccc(Br)cc4)nc(N4CCCNCC4)c3o2)cc1`: the growth is -47.3% (active). The value for `C/C(=N\O)c1ccc(NC(=O)CSc2nnc(-c3cc(-c4ccc(S(C)(=O)=O)cc4)nc4ccccc34)n2-c2ccccc2)cc1` was 84%; that for `Cc1cccc(CC(=O)c2ccccc2)n1` was 86.9%.

In the case of `Fc1ccccc1-c1cnn2cc(-c3ccccc3)cnc12`, the growth was 98.6%.

Turning to `CCCn1c2cc(OCc3cn(-c4ccc(Cl)cc4)nn3)ccc2c2ccnc(C)c21`, the growth was -51.4% (active). Under `Cc1ccc(-c2cc(-c3cccnc3)[nH]c(=O)c2C#N)cc1` stands 99%; under `CCOC(=O)Cc1cc(Br)c(OCc2ccccc2)c(Br)c1`, 71.7%. Regarding `Cc1ccc(NC(=O)N/C(N)=N/c2nc(=O)c3ccccc3s2)cc1`, the growth is 33.7%. In the case of `NNC(=O)c1ccccc1N`, the growth is 122%. With `COc1cc2ncnc(Oc3ccc(NC(=O)Nc4ccc(C5(C#N)CCCC5)cc4)c4ccccc34)c2cc1OC`, the growth is 72.6%. The value for `Oc1ccccc1C=Nc1ccccc1N=Cc1ccccc1O.[Cu+2]` was 55.8%; that for `CCC(C)/C(=C\C#N)NCCCN/C(=C/C#N)C(C)CC` (stereo not given) was 64.6%. For `CC(C)(C)c1cn2cccc(C(=O)N3CCN(CC(=O)Nc4ccc(Cl)cc4C(=O)c4ccccc4Cl)CC3)c2n1`, the growth was -32.4% (active).

On to `O=c1c2cc(F)ccc2sc2c(NCCCNCCO)nc3ccccc3c12`, for which the growth was 6.49% (active).

`CC1(c2ccc(Cl)cc2)OC(=O)CC(=O)O1`: the growth is 74.7%.

Turning to `CC(C)NCC(O)COc1ccc(CCOCC2CC2)cc1` (stereo not given), the growth was 92.8%.

In the case of `O=[N+]([O-])c1cc(CCl)ccc1OCCBr`, the growth was 119%. Take `COc1ccc(CN2CCC(N3CCCC3=O)c3cc(Cl)ccc32)cc1` (stereo not given): the growth was 80.2%. Under `COc1cc(-c2cc(-c3ccc(Nc4nc(Nc5ccc(Cl)cc5)nc(Nc5ccc(Cl)cc5)n4)cc3)no2)cc(OC)c1OC` stands -68.2% (active). The value for `COc1ccc2c(c1)/C(=C/c1c(-c3cc(OC)c(OC)c(OC)c3Br)nc3sccn13)C(=O)N2` was 77.1%; that for `CC1(C)CC[C@]2(CO)CC[C@]3(C)C(=CC[C@@H]4[C@@]5(C)CCNCC(C)(C)[C@@H]5CC[C@]43C)[C@@H]2C1` was 23.5%; that for `CN1CCN(c2cc(Nc3cc(C4CC4)[nH]n3)nc(Nc3ccc(CC(=O)NCc4cccc(F)c4)cc3)n2)CC1` was 19.9%. Under `C/C(=N\Nc1ccc([N+](=O)[O-])cn1)c1ccc(N)cc1` stands -30.8% (active). Turning to `O=C(Nc1ccncc1)C(=O)c1cn(S(=O)(=O)c2cccc(Cl)c2F)c2ccccc12`, the growth was 68.5%. Under `CNC(=S)N/N=C/CSC/C=N/NC(=S)NC` stands 85%; under `CCCCCCCC(C)NCCO` (stereo not given), 101%. The value for `COc1cc(-c2nc(N=Nc3c(O)[nH]c4ccc(Br)cc34)[nH]c(=O)c2C#N)cc(OC)c1OC` was 101%; that for `Cc1ccc(C2SCC(=O)N2Cc2ccccc2)cc1` (stereo not given) was 96.1%. With `COc1ccc(/C=C2/CN(C(=O)c3ccccc3F)C/C(=C\c3ccc(OC)cc3)C2=O)cc1`, the growth is 51.4%. As for `COc1ccc(C(=O)C2=CC(=O)C(=O)C2)cc1OC`, the growth was 110%.

On to `COC(=O)Nc1ccc2ccc3c(NC(=O)OC)ccc4ccc1c2c43` (tested in a mixture with another compound), for which the growth was 33.8%.

Take `Cc1cn(C2CC(N=[N+]=[N-])C(COP(=O)(O)OP(=O)(O)OP(=O)(O)O)O2)c(=O)[nH]c1=O` (stereo not given): the growth is -96.5% (active). For `Cc1cc(O)c(C(C)C)cc1Cl`, the growth is 101%. Turning to `CN1CCN(C(=O)c2c3c(n4ccccc24)C(=O)c2ncccc2C3=O)CC1`, the growth was 53.4%. Turning to `COc1ccc(C2=CN3CC=CC3CC2=O)cc1` (stereo not given), the growth is 106%. The value for `CC(=O)Oc1ccc(Cl)cc1CN(C(C)=O)C1CCCCC1` was 92.8%. As for `C=C1C(=O)O[C@H]2[C@H]1CC/C(Cn1cc(-c3ccccc3C(F)(F)F)nn1)=C\CC[C@@]1(C)O[C@@H]21`, the growth is -13.3% (active). The value for `CNCCCC12CCC(c3ccccc31)c1ccccc12` was 71%.
